Pol iota inh: inhibitors of human DNA polymerase iota. Potency, µM (doses to about 115 µM), without a hit: top-dose activity, negative = inhibition, actives largely listed as inhibitors. Pol iota fluorescent replication assay, 10 min. Q9UNA4. 1% of 390,000 active; also: potency is read from the fitted curve at half-maximal effect
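Pol iota at 10 nM preincubated 15 min with compounds at room temperature; reaction started with fluorescent substrate, 50 nM final. Fluorescence read kinetically at 0 and 10 min; buffer-only wells as negative control.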
POLB inh: DNA polymerase beta (human) inhibition; P06746; Pol beta primer extension/strand displacement, fluorescence kinetic; Potency, µM (highest dose often 114 µM), without a hit: at the top dose activity change, negative = inhibition, actives largely listed as inhibitors; 1.3% of 340,000 active; AID 485314; also: potency is read from the fitted curve at half-maximal effect; % is scaled to controls: 0 for no effect and ±100 for the full control effect
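Preincubation: enzyme (10 nM) with compound, 15 min, RT. Reaction: substrate added to 50 nM final. Reads: 0 and 10 min. Analysis: normalized, Hill fit.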
WRN inhibitor: inhibitors of human WRN helicase. Potency, µM (titrated, usually from 114 µM), for inactives: top-dose activity change, negative = inhibition, most hits filed as inhibitors. AID 651768. 0.46% of 360,000 active. Q14191. WRN helicase unwinding, fluorescent forked duplex, kinetic; also: potency is read from the fitted curve at half-maximal effect; % is scaled to controls: 0 for no effect and ±100 for the full control effect; nearly all actives have a fitted effect of over 55% in size
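Primary qHTS, 1536-well format. 20 nM WRN + compound, 15 min RT; start with 100 nM forked fluorophore/quencher duplex, 2 mM ATP (final); kinetic read ex 525/em 598 nm.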
PI5P4K alpha inh: PI5P4K alpha (human) kinase inhibition; PI5P4Kalpha enzyme, ADP-Glo luminescence, 60 min; stronger effect = lower value; max response, %; 1.2% of 330,000 active; AID 652105; active = max response of -50% or lower; inconclusive = between -30% and -50%; inactive = -30% or higher; also: value at the top dose of about 77 µM; % is scaled to controls: 0 for no effect and ±100 for the full control effect
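qHTS, 1536-well: enzyme/substrate mix, compound by pin tool, 5 microM ATP final; RT 60 min; ADP-Glo reagents 1 (45 min) then 2 (30 min); luminescence.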
Pol eta inh: inhibitors of human DNA polymerase eta; Q9Y253; recombinant Pol eta, fluorescent DNA replication assay; Potency, µM (titrated, usually from 114 µM), for the others: at the highest dose activity change, negative = inhibition, actives largely listed as inhibitors; 1.2% of 390,000 active; AID 588591; also: potency is read from the fitted curve at half-maximal effect; % is scaled to controls: 0 for no effect and ±100 for the full control effect
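Pol eta at 10 nM preincubated with compounds 15 min at room temperature; reaction started with fluorescent substrate (50 nM final) and read kinetically at 0 and 10 min.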
Pol kappa inh: inhibitors of human DNA polymerase kappa; Q9UBT6; purified Pol kappa, fluorescent DNA synthesis assay, 10 min; Potency, µM (doses to about 107 µM), without a hit: at the highest dose activity, negative = inhibition, actives largely listed as inhibitors; 0.53% of 400,000 active; AID 588579; also: potency is read from the fitted curve at half-maximal effect; % is scaled to controls: 0 for no effect and ±100 for the full control effect
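Inhibition of 10 nM Pol kappa is measured by a fluorescent read-out at 0 and 10 min following addition of 50 nM substrate (final), with a 15-min room-temperature compound preincubation.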
Starred values were filed as active, the others as inactive; ! = not active in a repeat; [ ] = remark or other dose. The list is not random: actives were taken first. Their share in the collection is about 2.8%. Unless noted, calls follow the shape of the dose curve; as a rule, active = well fitted curve in the direction sought with a large enough effect; inconclusive = small, poorly fitted or top-dose-only effect, or another doubt; inactive = no such curve, though single readings can be large; an effect the other way counts as inactive or inconclusive.

For CCc1ccccc1NC(=O)C1CCN(S(=O)(=O)c2ccc3[nH]c(=O)ccc3c2)CC1 the results were Pol iota inh 18%, POLB inh inconclusive, Pol eta inh -11% and Pol kappa inh -2%[60.1 µM].
COc1cccc(N2CC(C(=O)Nc3nnc(SCC(=O)NCc4ccco4)s3)CC2=O)c1 (stereo not given) was read as Pol iota inh 40µM*, POLB inh inconclusive, WRN inhibitor -30%, PI5P4K alpha inh -61*, Pol eta inh 32µM* and Pol kappa inh inconclusive.
CN(CC(=O)O)c1ccc(/C=C/c2ccnc3ccccc23)cc1 was read as Pol iota inh 32% and Pol kappa inh 6%.
`C[C@@H]1[C@H](c2ccccc2)OCCS(=O)(=O)N1Cc1ccc(Cl)cc1` gave Pol iota inh 1% and Pol kappa inh -16%.
For Cc1ccc(-c2nc3ccccc3s2)cc1NC(=S)NC(=O)/C=C/c1ccco1 the results were Pol iota inh inconclusive, POLB inh inconclusive, WRN inhibitor inconclusive, PI5P4K alpha inh -25, Pol eta inh 20µM* and Pol kappa inh -7%.
`CCOC(=O)c1c(C)[nH]c(C)c1S(=O)(=O)N1CCN(c2cccc(C(F)(F)F)c2)CC1` gave Pol iota inh -23%, POLB inh -4%, Pol eta inh inconclusive and Pol kappa inh -5%.
For COc1ccc2cc(/C=C3\SC(=S)NC3=O)c(N3CCOCC3)nc2c1 the results were Pol iota inh -6%, POLB inh inconclusive, WRN inhibitor -7%[11.6 µM], PI5P4K alpha inh -62*, Pol eta inh 20µM* and Pol kappa inh -25%.
Screening O=[N+]([O-])c1ccc(O)c(/C=N/Nc2ccccn2)c1 returned Pol iota inh 6%, POLB inh -12%, WRN inhibitor -11%, PI5P4K alpha inh -2, Pol eta inh -7% and Pol kappa inh -19%.
`Cc1cnccn1` gave Pol iota inh 83% and Pol kappa inh 1%.
For Cc1cc(C(=O)N/N=C/c2cc(N=Nc3ccccc3)ccc2O)n[nH]1 the results were Pol iota inh 2%, POLB inh 25µM*, WRN inhibitor -31%[57.1 µM], PI5P4K alpha inh -26, Pol eta inh -7% and Pol kappa inh -3%.
`O=C1COc2ccc(C(=O)COC(=O)c3ccccn3)cc2N1` gave Pol iota inh 49%, WRN inhibitor 0%, PI5P4K alpha inh 1, Pol eta inh -4% and Pol kappa inh -7%.
Cc1ccc(SCC(=O)Nc2ccc3oc(-c4cccc(Cl)c4)nc3c2)cc1 was read as Pol iota inh 15%, POLB inh 3% and Pol kappa inh -11%.
Screening O[C@@H]1Cc2ccccc2O[C@H]1c1ccccc1 returned Pol iota inh 1%, WRN inhibitor 5%[57.1 µM], PI5P4K alpha inh 0, Pol eta inh -22% and Pol kappa inh 0%.
For COc1ccc(NC(=O)CSc2nnc(-c3cccs3)o2)cc1 the results were Pol iota inh 7%, POLB inh -9%, Pol eta inh -20% and Pol kappa inh -3%.
For CN(CC(=O)Nc1ccc(Cl)cc1)C(=O)CCc1nc2sc3c(c2c(=O)[nH]1)CCCC3 the results were Pol iota inh 28µM*, WRN inhibitor -14%[11.6 µM], PI5P4K alpha inh inconclusive, Pol eta inh inconclusive and Pol kappa inh -41%.
Screening O=C(O)CCc1ccc(-c2ccc(Br)cc2)n1Cc1ccco1 returned Pol iota inh 50µM*, POLB inh inconclusive, WRN inhibitor -12%[57.1 µM], Pol eta inh 56µM* and Pol kappa inh -38%.
Screening Cc1ccc(/C=C/C(=O)O)cc1S(=O)(=O)Nc1ccccc1C(=O)O returned Pol iota inh 60%, POLB inh inconclusive, WRN inhibitor 2%[11.6 µM], PI5P4K alpha inh -53*, Pol eta inh 45µM* and Pol kappa inh -16%.
For COCCCN=C(c1ccco1)n1c(=S)nc(-c2ccco2)n(CCCOC)c1=S the results were Pol iota inh 20µM*, POLB inh 35µM*, WRN inhibitor -29%, Pol eta inh -5% and Pol kappa inh inconclusive.

Screening results as filed in PubChem BioAssay.
